# Data as given in PubChem BioAssay (NCATS).
# Inconclusive results are not listed. Active and inactive are the calls of the source. The call rests on the fitted dose curve; in most records, active means well fitted inhibition curve with a large enough effect; inconclusive means small, poorly fitted or top-dose-only effect; inactive means flat fitted curve, though single readings scatter.
# Tested on: CP256
# Assay: qHTS profiling for inhibitors of Plasmodium falciparum proliferation (AID 504749); further: nearly all actives have a fitted effect of over 60% in size;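 on activity, negative = inhibition: 0% = DMSO vehicle and full inhibition = artemisinin control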
# Conditions: P. falciparum in erythrocytes, SYBR Green DNA, 72 h; series mostly up to 28.7 µM; activity, negative = inhibition: at the top concentration
# Procedure, shortened: (§1)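 Parasite proliferation within erythrocytes, 72 h exposure. Endpoint: SYBR Green I fluorescence after overnight lysis at room temperature. Controls: 0.29 uM artemisinin, DMSO.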
# Potency means the concentration at half of the fitted maximal effect.
SMILES,"activity, negative = inhibition",Potency
NC(=O)N1c2ccccc2CC(=O)c2ccccc21,-3.8% (inactive),–
CNS(=O)(=O)Cc1ccc2[nH]cc(CCN(C)C)c2c1,10.4% (inactive),–
CCCc1cc(C(N)=S)ccn1,5.68% (inactive),–
CCCN[C@H]1CCc2nc(N)sc2C1,15.3% (inactive),–
COc1ccc(C(=O)CC(=O)c2ccc(C(C)(C)C)cc2)cc1,4.27% (inactive),–
CC(C)Cn1cnc2c(N)nc3ccccc3c21,-9.34% (inactive),–
Nc1nc(N)nc(-c2cc(Cl)ccc2Cl)n1,4.4% (inactive),–
OC(Cn1cncn1)(Cn1cncn1)c1ccc(F)cc1F,9.22% (inactive),–
CC(C)OC(=O)C(C(=O)OC(C)C)=C1SC=CS1,5.37% (inactive),–
NCCCC(O)(P(=O)(O)O)P(=O)(O)O,6.86% (inactive),–
CC1=CC(=O)c2ccccc2C1=O,-1.15% (inactive),–
Nc1ccc(S(=O)(=O)Nc2ccccn2)cc1,0.691% [at 12.8 µM] (inactive),–
Cc1noc(NS(=O)(=O)c2ccc(N)cc2)c1C,-1.56% (inactive),–
O=c1cc(O)c(Cl)c[nH]1,5.53% (inactive),–
Cn1nnc2c(C(N)=O)ncn2c1=O,0.443% (inactive),–
CNC1CCCN(c2c(F)cc3c(=O)c(C(=O)O)cn(C4CC4)c3c2OC)C1 (stereo not drawn),-0.391% (inactive),–
C#CCN[C@@H]1CCc2ccccc21,-0.697% (inactive),–
COc1cc(NCc2ccc3nc(N)nc(N)c3c2C)cc(OC)c1OC,–,316 nM (active)
N[C@@H](C(=O)N[C@@H]1C(=O)N2C(C(=O)O)=C(Cl)CS[C@H]12)c1ccccc1,6.77% (inactive),–
CN(C)CCc1c[nH]c2ccc(CS(=O)(=O)N3CCCC3)cc12,-1.99% (inactive),–
C[C@]12C=CC(=O)C=C1CC[C@@H]1[C@@H]2C(=O)C[C@@]2(C)[C@H]1CC[C@]2(O)C(=O)CO,2.03% (inactive),–
Nc1[nH]c(=O)ncc1F,-18.2% [at 12.8 µM] (inactive),–
COc1ccc(-c2ccc3cc(C(=O)O)ccc3c2)cc1C12CC3CC(CC(C3)C1)C2,-2.79% (inactive),–
O=NN(CCCl)C(=O)NC1CCCCC1,3.65% (inactive),–
CC[C@H](C)C(=O)O[C@H]1C[C@@H](C)C=C2C=C[C@H](C)[C@H](CC[C@@H]3C[C@@H](O)CC(=O)O3)[C@H]21,1.98% (inactive),–
Cc1cccc(Nc2ccncc2S(=O)(=O)NC(=O)NC(C)C)c1,11.2% [at 12.8 µM] (inactive),–
CN1CCN(c2c(F)cc3c(=O)c(C(=O)O)cn(CCF)c3c2F)CC1,0.0688% (inactive),–
CCOC(=O)[C@H](CCc1ccccc1)N[C@H]1CS[C@H](c2cccs2)CN(CC(=O)O)C1=O,-3.75% (inactive),–
N=C(N)c1ccc(OCCCCCOc2ccc(C(=N)N)cc2)cc1,–,501 nM (active)

# Tested on: CP260
# Assay: as above
# Conditions: P. falciparum in erythrocytes, SYBR Green DNA, 72 h; series mostly up to 28.7 µM; activity, negative = inhibition: at the top concentration
# Procedure, shortened: as §1
SMILES,"activity, negative = inhibition",Potency
NC(=O)N1c2ccccc2CC(=O)c2ccccc21,4.6% (inactive),–
CNS(=O)(=O)Cc1ccc2[nH]cc(CCN(C)C)c2c1,-16.2% (inactive),–
CCCc1cc(C(N)=S)ccn1,0.612% (inactive),–
CCCN[C@H]1CCc2nc(N)sc2C1,3.11% (inactive),–
Nc1nc(N)nc(-c2cc(Cl)ccc2Cl)n1,-11.6% (inactive),–
OC(Cn1cncn1)(Cn1cncn1)c1ccc(F)cc1F,0.461% (inactive),–
CC(C)OC(=O)C(C(=O)OC(C)C)=C1SC=CS1,4.5% (inactive),–
NCCCC(O)(P(=O)(O)O)P(=O)(O)O,6.93% (inactive),–
Nc1ccc(S(=O)(=O)Nc2ccccn2)cc1,1.44% [at 12.8 µM] (inactive),–
Cc1noc(NS(=O)(=O)c2ccc(N)cc2)c1C,-4.22% (inactive),–
O=c1cc(O)c(Cl)c[nH]1,2.88% (inactive),–
Cn1nnc2c(C(N)=O)ncn2c1=O,3.57% (inactive),–
CNC1CCCN(c2c(F)cc3c(=O)c(C(=O)O)cn(C4CC4)c3c2OC)C1 (stereo not drawn),-15.7% (inactive),–
C#CCN[C@@H]1CCc2ccccc21,7.83% (inactive),–
COc1cc(NCc2ccc3nc(N)nc(N)c3c2C)cc(OC)c1OC,–,158 nM (active)
N[C@@H](C(=O)N[C@@H]1C(=O)N2C(C(=O)O)=C(Cl)CS[C@H]12)c1ccccc1,3% (inactive),–
CN(C)CCc1c[nH]c2ccc(CS(=O)(=O)N3CCCC3)cc12,-9.7% (inactive),–
C[C@]12C=CC(=O)C=C1CC[C@@H]1[C@@H]2C(=O)C[C@@]2(C)[C@H]1CC[C@]2(O)C(=O)CO,0.527% (inactive),–
Nc1[nH]c(=O)ncc1F,-4.18% [at 12.8 µM] (inactive),–
COc1ccc(-c2ccc3cc(C(=O)O)ccc3c2)cc1C12CC3CC(CC(C3)C1)C2,6.41% (inactive),–
O=NN(CCCl)C(=O)NC1CCCCC1,5.93% (inactive),–
CC[C@H](C)C(=O)O[C@H]1C[C@@H](C)C=C2C=C[C@H](C)[C@H](CC[C@@H]3C[C@@H](O)CC(=O)O3)[C@H]21,-14.2% (inactive),–
Cc1cccc(Nc2ccncc2S(=O)(=O)NC(=O)NC(C)C)c1,-4.27% [at 12.8 µM] (inactive),–
CN1CCN(c2c(F)cc3c(=O)c(C(=O)O)cn(CCF)c3c2F)CC1,2.31% (inactive),–
CCOC(=O)[C@H](CCc1ccccc1)N[C@H]1CS[C@H](c2cccs2)CN(CC(=O)O)C1=O,-28.8% (inactive),–
N=C(N)c1ccc(OCCCCCOc2ccc(C(=N)N)cc2)cc1,–,2000 nM (active)

# Tested on: CP262
# Assay: as above
# Conditions: P. falciparum in erythrocytes, SYBR Green DNA, 72 h; series mostly up to 28.7 µM; activity, negative = inhibition: at the top concentration
# Procedure, shortened: as §1
SMILES,"activity, negative = inhibition",Potency
CNS(=O)(=O)Cc1ccc2[nH]cc(CCN(C)C)c2c1,19.9% (inactive),–
CCCc1cc(C(N)=S)ccn1,-0.0657% (inactive),–
CCCN[C@H]1CCc2nc(N)sc2C1,3.34% (inactive),–
COc1ccc(C(=O)CC(=O)c2ccc(C(C)(C)C)cc2)cc1,1.04% (inactive),–
CC(C)Cn1cnc2c(N)nc3ccccc3c21,-5.76% (inactive),–
Nc1nc(N)nc(-c2cc(Cl)ccc2Cl)n1,-17.8% (inactive),–
OC(Cn1cncn1)(Cn1cncn1)c1ccc(F)cc1F,0% (inactive),–
CC(C)OC(=O)C(C(=O)OC(C)C)=C1SC=CS1,17% (inactive),–
NCCCC(O)(P(=O)(O)O)P(=O)(O)O,0% (inactive),–
CC1=CC(=O)c2ccccc2C1=O,-1.84% (inactive),–
Nc1ccc(S(=O)(=O)Nc2ccccn2)cc1,10.2% [at 12.8 µM] (inactive),–
Cc1noc(NS(=O)(=O)c2ccc(N)cc2)c1C,-6.49% (inactive),–
O=c1cc(O)c(Cl)c[nH]1,0% (inactive),–
Cn1nnc2c(C(N)=O)ncn2c1=O,-2.53% (inactive),–
CNC1CCCN(c2c(F)cc3c(=O)c(C(=O)O)cn(C4CC4)c3c2OC)C1 (stereo not drawn),-4.4% (inactive),–
C#CCN[C@@H]1CCc2ccccc21,10.5% (inactive),–
COc1cc(NCc2ccc3nc(N)nc(N)c3c2C)cc(OC)c1OC,–,169 nM (active)
N[C@@H](C(=O)N[C@@H]1C(=O)N2C(C(=O)O)=C(Cl)CS[C@H]12)c1ccccc1,-2.93% (inactive),–
CN(C)CCc1c[nH]c2ccc(CS(=O)(=O)N3CCCC3)cc12,-4.69% (inactive),–
C[C@]12C=CC(=O)C=C1CC[C@@H]1[C@@H]2C(=O)C[C@@]2(C)[C@H]1CC[C@]2(O)C(=O)CO,9.67% (inactive),–
Nc1[nH]c(=O)ncc1F,-3.96% [at 12.8 µM] (inactive),–
COc1ccc(-c2ccc3cc(C(=O)O)ccc3c2)cc1C12CC3CC(CC(C3)C1)C2,0% (inactive),–
O=NN(CCCl)C(=O)NC1CCCCC1,-1.61% (inactive),–
CC[C@H](C)C(=O)O[C@H]1C[C@@H](C)C=C2C=C[C@H](C)[C@H](CC[C@@H]3C[C@@H](O)CC(=O)O3)[C@H]21,12.6% (inactive),–
Cc1cccc(Nc2ccncc2S(=O)(=O)NC(=O)NC(C)C)c1,2.15% [at 12.8 µM] (inactive),–
CN1CCN(c2c(F)cc3c(=O)c(C(=O)O)cn(CCF)c3c2F)CC1,3.79% (inactive),–
CCOC(=O)[C@H](CCc1ccccc1)N[C@H]1CS[C@H](c2cccs2)CN(CC(=O)O)C1=O,10.1% (inactive),–
N=C(N)c1ccc(OCCCCCOc2ccc(C(=N)N)cc2)cc1,–,757 nM (active)
